Each structure is given as a SMILES string. Compounds without any hit were thinned out: in the full panel of roughly 79,000, 15% have a hit. Values without a mark were called inactive. The source made the active and inactive calls. Rule as the data show it: active = growth inhibition above about 70%; inactive = the rest.

The assay in a line: NCI Yeast Anticancer Drug Screen. Data for the rad50 strain (AID 155).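 Also: 0% = growth of vehicle-only cultures of the same strain.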 The settings on record: S. cerevisiae rad50 strain growth inhibition; at 50.0 µM; stronger effect = higher value. The procedure, abridged: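 DNA repair mutant yeast, compound exposure, growth read-out; inhibition is taken relative to vehicle.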
For `O=[N+]([O-])c1cc[n+]([O-])c2ccccc12`, the growth inhibition was 99.2% (active). In the case of `COc1c[c]([Hg][O]C(C)=O)c(OC)c(NC(=O)CC(C)=O)[c]1[Hg][O]C(C)=O`, the growth inhibition was 89.7% (active). Regarding `CN(C)c1ccc(C2N(Cc3ccc(N(CCCl)CCCl)cc3)CCCN2Cc2ccc(N(CCCl)CCCl)cc2)cc1`, the growth inhibition is 52.5%. The value for `CC(=O)c1ccc(-[n+]2c(C)cc(-c3ccccc3)cc2C)cc1` was -15.4%; that for `[O]=[Sb]([OH])([OH])[c]1ccc(NC2OC(CO)C(O)C(O)C2O)cc1` (stereo not given) was 6.45%. As to `CCC1CN1P(=O)(Oc1ccccc1)N1CC1CC` (stereo not given), the growth inhibition was -5.7%. Under `CCN(CC)CC(=O)c1cc2ccccc2c2ccccc12` stands 99.3% (active); under `O=C1CCCC1Cl` (stereo not given), 39.8%. In the case of `N#C[S-].[La+3].c1ccc(-c2ccccn2)nc1.c1ccc(-c2ccccn2)nc1.c1ccc(-c2ccccn2)nc1`, the growth inhibition is 91.5% (active). The value for `O=c1s[se]c2ccccc12` was 84.2% (active); that for `O=C(CCl)Nc1ccc(Cl)cc1` was 54.6%; that for `O=C1N[C@H]2[C@H](O)[C@H](O)[C@@H](O)[C@H](O)[C@@H]2c2cc3c(c(O)c21)OCO3` was 69%.

`O=C(Nc1n[c]([Hg][Cl])[c]([Hg][Cl])s1)OCc1ccccc1`: the growth inhibition was 99% (active). As to `CC[C@@]1(O)C[C@H](OC2CC(N(C)C)C(O)C(C)O2)c2c(cc3c(c2O)C(=O)c2c(O)ccc(O)c2C3=O)[C@H]1C(=O)OC` (stereo not given in full), the growth inhibition is 91.1% (active).

Turning to `CCCCCc1cc(O)c(CCCC)c(O)c1`, the growth inhibition is 99.4% (active).
